Assay results taken from PubChem BioAssay (NCI).
This is part of a sample that, as a whole, favours compounds with a hit. Of some 83,000 tested, about 20% had one in any assay.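 In brief: 96-well plates, 48 h treatment, single concentration, percent growth endpoint.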

Key:
Experiment in all cases: NCI-60 one-dose screen, 48 h (100 = growth as untreated, 0 = no growth, -100 = all killed)
Details in all cases: 10 µM unless noted; active = growth percent below 10; inactive = the rest
[1] = system: HCT-15 colon
[2] = system: HT29 colon
[3] = system: SNB-19 CNS
[4] = system: U251 CNS
[5] = system: PC-3 prostate
[6] = system: SK-MEL-5 melanoma
[7] = system: UACC-62 melanoma
[8] = system: LOX IMVI melanoma
[9] = system: SK-MEL-28 melanoma

Measured: growth

C=C1C(=O)O[C@H]2[C@H]1CC/C(Cn1cc(CNC(=O)/C=C/c3c[nH]c4ccccc34)nn1)=C\CC[C@@]1(C)O[C@@H]21
inactive: [1] 94.4% | [2] 92.4% | [3] 91.5% | [4] 94.3% | [5] 95.3% | [6] 83.8% | [7] 87.6% | [8] 67.3% | [9] 91.7%

CC(C)(C)Nc1c(-c2cccs2)nc2ncccn12
inactive: [1] 102% | [2] 103% | [3] 95.9% | [4] 104% | [5] 95% | [6] 93.8% | [7] 95.8% | [8] 98.5% | [9] 113%

S=c1[nH]nc(-c2cc3ccc2CCc2ccc(cc2)CC3)n1-c1ccccc1
inactive: [1] 89.7% | [2] 90.8% | [3] 93.3% | [4] 94.5% | [5] 83.9% | [6] 96.5% | [7] 76.2% | [8] 98% | [9] 98.8%

O=C(NS(=O)(=O)c1ccccc1)n1cc(-c2ccncc2)c(-c2ccc(Cl)c(O)c2)n1
inactive: [1] 103% | [2] 100% | [3] 111% | [4] 110% | [5] 93.4% | [6] 100% | [7] 59% | [8] 79.9% | [9] 63%
